Bioassay records as filed in PubChem BioAssay.
G9a block = qHTS Assay for Inhibitors of Histone Lysine Methyltransferase G9a | actives 8.8% (n = 350,000) | Potency, µM (titrated, usually from 102 µM), without a hit: top-dose activity, negative = inhibition, actives largely listed as inhibitors | Histone-lysine N-methyltransferase EHMT2 (Homo sapiens), Q96KQ7 | G9a H3K9 monomethylation, AlphaScreen, 2 h; note: % is set by controls: 0 for no effect and ±100 for the full control effect; nearly all actives have a fitted effect of over 75% in size
Target sequence (Q96KQ7 913-1193 limits assumed): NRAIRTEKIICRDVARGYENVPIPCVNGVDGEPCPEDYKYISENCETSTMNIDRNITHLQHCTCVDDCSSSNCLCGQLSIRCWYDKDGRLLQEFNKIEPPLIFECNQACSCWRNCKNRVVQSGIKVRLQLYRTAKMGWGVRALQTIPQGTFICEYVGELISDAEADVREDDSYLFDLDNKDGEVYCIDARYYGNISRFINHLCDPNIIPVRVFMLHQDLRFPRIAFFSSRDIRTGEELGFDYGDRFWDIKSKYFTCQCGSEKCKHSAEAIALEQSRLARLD
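G9a (20 nM) was preincubated 15 min with compound, then reacted 2 h at room temperature with 500 nM biotin-H3K9 peptide and 20 µM SAM. Monomethyl-H3K9 detected by AlphaScreen using anti-H3K9me1 antibody.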
L3MBTL1 block = qHTS Assay for the Inhibitors of L3MBTL1. Lethal(3)malignant brain tumor-like protein 1 (Homo sapiens), Q9Y468. AlphaScreen L3MBTL1–H3K9me1 peptide binding. Potency, µM (series often up to 57.1 µM), for inactives: at the top dose activity, negative = inhibition, actives largely listed as inhibitors. actives 0.66% (n = 230,000). AID 485360, 2010; note: % is set by controls: 0 for no effect and ±100 for the full control effect; nearly all actives have a fitted effect of over 60% in size
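AlphaScreen proximity signal between nickel-chelate acceptor and streptavidin donor beads (final 10 ug/mL) reports binding of 50 nM L3MBTL1 to 75 nM biotin-H3 K9me1 peptide; complex incubated with compounds 30 min at room temperature; cefsulodin titration as control.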
Sfp inh = qHTS Assay for Inhibitors of Bacillus subtilis Sfp phosphopantetheinyl transferase (PPTase) | actives 3.5% (n = 310,000) | Potency, µM, inactives show largest response in the series, negative = inhibition, hits mostly inhibitors | Biochemical Sfp PPTase activity, qHTS | 4'-phosphopantetheinyl transferase ffp (Bacillus subtilis), Q9F4F7 | AID 1490, 2009;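 note: the enzyme is Sfp with the accession as filed and its product quenches rhodamine fluorescence; 0% = enzyme reaction without inhibitor and -100% = no enzyme wells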
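Sfp 15 nM + cpd, 15 min RT; start w/ rhodamine-CoA 5 uM, BHQ-2-YbbR 12.5 uM (final); 50 mM Hepes pH 7.6, 10 mM MgCl2, 0.01% NP-40, 0.01% BSA; read 525/598 nm at 0 and 30 min.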
HP1b binding inh = HTS for Inhibitors of HP1-beta Chromodomain Interactions with Methylated Histone Tails. AlphaScreen HP1-beta / biotin-H3K9me3 peptide binding. AID 540317, 2011. Potency, µM (top dose mostly 114 µM), for inactives: top-dose activity change, negative = inhibition, actives largely listed as inhibitors. actives 0.56% (n = 390,000); note: nearly all actives have a fitted effect of over 70% in size
Target sequence (P83916 whole entry, looked up): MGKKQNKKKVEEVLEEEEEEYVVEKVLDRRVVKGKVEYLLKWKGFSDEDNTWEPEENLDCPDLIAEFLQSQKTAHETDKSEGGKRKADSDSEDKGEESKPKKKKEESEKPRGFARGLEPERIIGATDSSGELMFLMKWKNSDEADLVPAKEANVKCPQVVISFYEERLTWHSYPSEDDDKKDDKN
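AlphaScreen: HP1-beta (50 nM) preformed 30 min with biotin-H3(1-18)K9me3 peptide (50 nM) in PBS pH 7.4, 0.01% Tween-20. Compound added for 30 min at RT, then streptavidin donor/nickel chelate acceptor beads (10 ug/mL) for 30 min.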
BAZ2B inh = qHTS Assay for Inhibitors of BAZ2B; AlphaScreen BAZ2B-H3K14Ac peptide displacement; Potency, µM (doses to about 114 µM), inactives show top-dose activity change, negative = inhibition, most hits filed as inhibitors; actives 4.4% (n = 360,000); Bromodomain adjacent to zinc finger domain protein 2B (Homo sapiens), Q9UIF8; AID 504333, 2011; note: % is set by controls: 0 for no effect and ±100 for the full control effect; nearly all actives have a fitted effect of over 60% in size
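AlphaScreen displacement: compounds (up to 110uM) incubated 30 min at room temperature with a preformed 50 nM BAZ2B/50 nM biotinylated H3K14Ac peptide complex in PBS pH 7.4 with Tween-20. Donor and acceptor beads at 10 ug/mL final added, 20 min light-protected before reading.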
JMJD2A Tudor = qHTS Assay for Inhibitors of JMJD2A-Tudor Domain; actives 4.4% (n = 390,000); AlphaScreen JMJD2A-Tudor / H3K4me3 peptide binding; AID 504339, 2011; Potency, µM (doses to about 114 µM), without a hit: top-dose activity change, negative = inhibition, actives largely listed as inhibitors; note: % is set by controls: 0 for no effect and ±100 for the full control effect; nearly all actives have a fitted effect of over 50% in size
An asterisk follows results filed as active; ? = inconclusive; nt = not tested or not shown; [ ] = another dose, or the depositor's remark. Only some compounds are listed: those with a hit (about 12% of all), similar ones and a draw of the others. Calls come from the whole dose curve; as a rule, active = well fitted curve in the direction sought with a large enough effect; inconclusive = small, poorly fitted or top-dose-only effect, or another doubt; inactive = no such curve, though single readings can be large; an effect the other way counts as inactive or inconclusive. Potency is the fitted concentration of half-maximal effect.

SMILES | G9a block | L3MBTL1 block | Sfp inh | HP1b binding inh | BAZ2B inh | JMJD2A Tudor
COc1ccc(CNc2cc(-c3ccccc3Cl)ncn2)c(OC)c1 | 6.1%[0.501 µM] | nt | 26.2% | nt | nt | nt
Cc1ccc(C)c(CN2CCCN(CC(=O)Nc3ccc(C)c(C)c3)S2(=O)=O)c1 | 2.1%[59 µM] | nt | nt | 33.7% | -16.2% | 1.4%
O=C(N/N=C/c1ccco1)C1CC1c1ccccc1 (configuration not stated) | -19.9% | ? | -1.9% | ? | 50.1µM* | ?
COc1ccccc1N1CCN(CCCCNS(=O)(=O)c2cccc3c(N(C)C)cccc23)CC1 | 26.7µM* | nt | nt | nt | nt | nt
COc1ccc(N2CC(C(=O)Nc3nnc(SCC(=O)N4CCOCC4)s3)CC2=O)cc1 (configuration not stated) | 35.5µM* | nt | 50.1µM* | 4.6% | -23.2% | -25.6%
Cc1ccc(CNS(=O)(=O)c2ccc(F)c(F)c2)n1C | 44.7µM* | nt | 4.8% | -20.4% | -23.8% | -26.2%
Cc1ccc(CNC(=O)c2cc(=O)c3cc(C)c(C)cc3o2)cc1 | 5.1%[59 µM] | nt | nt | 30.8% | -8.5% | -16.7%
CC(C)C(=O)NC(NC(=S)Nc1ccc(S(N)(=O)=O)cc1)C(Cl)(Cl)Cl (configuration not stated) | 50.1µM* | 12.5% | -5.9% | 22.1% | -19.5% | -15.0%
O=C(/C=C/c1ccco1)NCCc1ccc(F)cc1 | 39.8µM* | nt | -12.7% | ? | 79.4µM* | -35.7%
CCCSC1=C(C#N)C(c2ccccc2C)CC(=O)N1 (configuration not stated) | 25.1µM* | -0.6% | ? | 33.1% | 7.4% | -8.2%
Cc1ccc(Cl)cc1N1CCN(C(=O)CCS(=O)(=O)c2ccc3c(c2)oc(=O)n3C)CC1 | -32.9%[59 µM] | nt | nt | 4.4% | -1.7%[57.1 µM] | -14.2%
C/C=C/OC(=O)NC(c1cccc(C)c1)[C@@]1(C(=O)OCC)CCCC1=O (some centres not stated) | nt | nt | -10.4% | nt | nt | nt
O=C(Nc1ccccc1F)c1cnc(N2CCCCC2)c2ccccc12 | 79.1%[59 µM] | nt | nt | 42.7%[57 µM] | 24.6% | 39.0%
Cc1cccc(Nc2ccc(S(=O)(=O)N3CCOCC3)cc2[N+](=O)[O-])c1 | ? | ? | nt | ? | ? | 10µM*
CCCN1CCC(=O)N(C(CSc2ccc(OC)cc2)CC(C)C)CC1 (configuration not stated) | nt | nt | 2.7% | 16.6% | nt | -24.1%
CCOc1ccccc1NC(=O)c1cc(S(=O)(=O)N2CCOCC2)cn1C | -7.9%[59 µM] | nt | nt | 21.1% | -12.9% | -1.6%
CN(Cc1cnn(C)c1)C(=O)CC1C(=O)NCCN1Cc1cccc(Oc2ccccc2)c1 (configuration not stated) | 25.1µM* | -9.9% | 6.5% | 8.1% | -20.5% | -22.4%
Cc1c(F)cccc1NS(=O)(=O)c1ccc2c(c1)c(C)cc(=O)n2C | 4.9% | nt | -8.7% | 40.8% | 50.1µM* | -7.0%
CC(=O)N1CCc2c(sc3c2c(=O)n(-c2cc(Cl)ccc2C)c(=O)n3C)C1 | -19.7%[59 µM] | nt | nt | 34.0% | -21.4% | -8.4%
CSc1ccc(C(c2c(C(=O)O)[nH]c3ccccc23)c2c(C(=O)O)[nH]c3ccccc23)cc1 | 20.6%[0.501 µM] | 0.2%[2.29 µM] | 25.3% | 15.0% | 50.1µM* | -19.3%
O=C(Nc1ccc(N2CCOCC2)cc1N1CCOCC1)c1ccco1 | ? | 5.7% | 7.6% | ? | 1.9% | 56.2µM*
